ChEMBL document CHEMBL3988442, “University of Dundee, Small-Polar-MMV Screening Library” (2021)
For part of these data: Measured potencies and affinities stand elsewhere.

Columns and labels:
Design in all cases: scale not given: direction of the effect not stated beside the values
[1] = target: Protein translocase subunit SecA (Escherichia coli (strain K12)) (UniProt P10408); assay: Assay to Identify E. coli SecA ATPase Inhibitors; type: functional; conditions: 30 µM
[2] = target: T1, Ubiquitin-activating enzyme e1, putative (Leishmania donovani (strain BPK282A1)) (UniProt E9BSI1); assay: Leishmania donovani Ubiquitin Activating Enzyme (LdE1); type: functional; conditions: 30 µM
T1 sequence (whole entry): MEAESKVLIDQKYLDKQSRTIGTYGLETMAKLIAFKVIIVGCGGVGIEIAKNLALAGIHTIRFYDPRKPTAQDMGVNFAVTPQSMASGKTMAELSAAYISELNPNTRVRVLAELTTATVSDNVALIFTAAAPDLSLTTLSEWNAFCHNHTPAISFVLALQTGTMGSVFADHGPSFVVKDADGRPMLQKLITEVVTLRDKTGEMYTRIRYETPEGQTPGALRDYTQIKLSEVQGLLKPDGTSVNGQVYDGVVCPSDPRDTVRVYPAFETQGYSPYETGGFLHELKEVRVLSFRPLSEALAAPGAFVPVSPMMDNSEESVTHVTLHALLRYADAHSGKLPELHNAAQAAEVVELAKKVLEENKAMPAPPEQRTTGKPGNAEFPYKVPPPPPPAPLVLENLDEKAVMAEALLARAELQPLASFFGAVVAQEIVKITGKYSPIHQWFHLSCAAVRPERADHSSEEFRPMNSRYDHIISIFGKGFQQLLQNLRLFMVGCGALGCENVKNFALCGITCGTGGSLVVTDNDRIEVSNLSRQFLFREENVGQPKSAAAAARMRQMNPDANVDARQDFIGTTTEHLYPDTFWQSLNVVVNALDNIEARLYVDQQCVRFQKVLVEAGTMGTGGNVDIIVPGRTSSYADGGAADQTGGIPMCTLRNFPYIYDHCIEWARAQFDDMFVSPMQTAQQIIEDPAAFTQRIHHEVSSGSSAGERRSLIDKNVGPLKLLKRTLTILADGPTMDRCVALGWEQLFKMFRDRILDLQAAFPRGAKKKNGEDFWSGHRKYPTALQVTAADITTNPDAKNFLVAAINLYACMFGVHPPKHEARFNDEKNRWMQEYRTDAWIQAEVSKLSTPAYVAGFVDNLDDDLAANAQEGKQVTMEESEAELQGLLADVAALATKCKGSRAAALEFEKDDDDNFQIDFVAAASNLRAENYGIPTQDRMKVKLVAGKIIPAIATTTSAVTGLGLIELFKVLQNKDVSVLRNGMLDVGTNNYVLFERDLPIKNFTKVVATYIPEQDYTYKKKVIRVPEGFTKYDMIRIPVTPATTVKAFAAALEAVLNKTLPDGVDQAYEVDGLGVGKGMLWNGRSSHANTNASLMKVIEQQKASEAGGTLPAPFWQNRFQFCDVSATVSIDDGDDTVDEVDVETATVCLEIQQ

[3] = target: AMP-activated protein kinase, AMPK (Homo sapiens) (UniProt P54646+O43741+P54619+Q9UGJ0+Q9Y478+Q13131+Q9UGI9); assay: AMP-dependent Kinase enzyme assay. An in vitro enzyme assay that detects ADP turnover that is directly proportional to AMPK activity. This uses naive AMPK that is activated during the assay with MK-8722; type: functional; conditions: 30 µM
[4] = target: Sialic acid-binding Ig-like lectin 9 (Homo sapiens) (UniProt Q9Y336); assay: Hs-Siglec9 ALPHAscreen SOP 20170721; conditions: 10 µM
[5] = tested on: Trypanosoma cruzi; assay: Trypanosoma cruzi phosphomannomutase and mannose-1-phosphate guanylyltransferase assay; type: functional; conditions: 10 µM
[6] = target: T2, Arginase-2, mitochondrial (Homo sapiens) (UniProt P78540); assay: in vitro enzyme assay to detect the production of urea directly proportional to the activity of Arginase II; type: functional; conditions: 33.3 µM; further: in the data most compounds retested in dose-response had high values
T2 sequence (whole entry): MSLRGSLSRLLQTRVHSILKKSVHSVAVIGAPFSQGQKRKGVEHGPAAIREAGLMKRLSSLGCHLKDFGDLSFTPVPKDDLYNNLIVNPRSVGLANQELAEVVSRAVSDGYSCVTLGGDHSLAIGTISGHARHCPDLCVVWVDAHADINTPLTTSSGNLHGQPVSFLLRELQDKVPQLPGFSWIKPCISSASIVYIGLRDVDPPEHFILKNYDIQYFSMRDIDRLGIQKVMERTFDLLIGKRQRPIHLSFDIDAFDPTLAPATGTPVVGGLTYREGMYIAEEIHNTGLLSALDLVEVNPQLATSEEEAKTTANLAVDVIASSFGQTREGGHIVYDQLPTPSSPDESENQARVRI

[7] = target: T3, Proteasome subunit beta (Trypanosoma cruzi) (UniProt O96673); assay: Trypanosoma cruzi proteasome chymotrypsin-like activity (TcProtChymo) assay.; further: in the data most compounds retested in dose-response had high values; type: functional; conditions: 9.37 µM
T3 sequence (whole entry): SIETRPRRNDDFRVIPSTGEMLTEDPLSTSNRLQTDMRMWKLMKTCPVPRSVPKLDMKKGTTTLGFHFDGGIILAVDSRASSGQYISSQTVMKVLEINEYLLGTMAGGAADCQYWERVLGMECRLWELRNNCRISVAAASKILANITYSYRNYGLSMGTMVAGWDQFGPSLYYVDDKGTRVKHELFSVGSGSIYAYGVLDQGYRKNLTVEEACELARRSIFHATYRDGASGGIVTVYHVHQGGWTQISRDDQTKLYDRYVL

[8] = species on record: Homo sapiens; assay: To identify inhibition of the IFN signalling (Jak-Stat) pathway via expression of an eGFP reporter gene under the control of an IFN-stimulated response element (ISRE) containing MxA promoter.; type: functional; conditions: 30 µM
[9] = target: T4, Tyrosyl-tRNA synthetase, putative (Trypanosoma cruzi (strain CL Brener)) (UniProt Q4DSP6); assay: Trypanosoma cruzi tyrosyl tRNA synthetase (TcYRS) _High Tyrosine SOP; type: functional; conditions: 30 µM; further: in the data most compounds retested in dose-response had high values
T4 sequence (whole entry): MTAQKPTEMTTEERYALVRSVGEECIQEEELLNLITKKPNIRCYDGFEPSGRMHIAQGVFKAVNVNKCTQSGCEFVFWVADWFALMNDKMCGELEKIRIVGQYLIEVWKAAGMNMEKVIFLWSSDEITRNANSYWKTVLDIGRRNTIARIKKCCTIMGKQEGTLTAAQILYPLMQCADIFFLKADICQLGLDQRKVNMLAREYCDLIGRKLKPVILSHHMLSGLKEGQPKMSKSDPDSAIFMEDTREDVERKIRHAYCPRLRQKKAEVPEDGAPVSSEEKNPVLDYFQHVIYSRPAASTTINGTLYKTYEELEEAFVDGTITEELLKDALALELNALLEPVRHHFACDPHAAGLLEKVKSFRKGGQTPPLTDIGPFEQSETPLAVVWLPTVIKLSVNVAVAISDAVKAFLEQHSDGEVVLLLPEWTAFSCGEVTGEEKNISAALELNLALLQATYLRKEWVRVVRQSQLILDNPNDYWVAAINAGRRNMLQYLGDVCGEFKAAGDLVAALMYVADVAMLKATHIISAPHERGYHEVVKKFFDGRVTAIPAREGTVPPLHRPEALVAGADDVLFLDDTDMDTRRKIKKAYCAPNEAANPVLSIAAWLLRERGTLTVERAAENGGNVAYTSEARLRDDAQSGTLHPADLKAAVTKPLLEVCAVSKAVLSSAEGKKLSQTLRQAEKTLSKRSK

[10] = target: T4, Tyrosyl-tRNA synthetase, putative (Trypanosoma cruzi (strain CL Brener)); assay: Trypanosoma cruzi tyrosyl tRNA synthetase (TcYRS) SOP; type: functional; conditions: 30 µM
[11] = target: Chromo domain-containing protein 1 (Saccharomyces cerevisiae (strain ATCC 204508 / S288c) (Baker's yeast)) (UniProt P32657); assay: ScCHD-1 Enzyme Inhibition Assay; type: functional; conditions: 30 µM; further: in the data most compounds retested in dose-response had high values
Chain of Chromo domain-containing protein 1 (Saccharomyces cerevisiae (strain ATCC 204508 / S288c) (Baker's yeast)) (P32657 whole entry, the tested form may be a part): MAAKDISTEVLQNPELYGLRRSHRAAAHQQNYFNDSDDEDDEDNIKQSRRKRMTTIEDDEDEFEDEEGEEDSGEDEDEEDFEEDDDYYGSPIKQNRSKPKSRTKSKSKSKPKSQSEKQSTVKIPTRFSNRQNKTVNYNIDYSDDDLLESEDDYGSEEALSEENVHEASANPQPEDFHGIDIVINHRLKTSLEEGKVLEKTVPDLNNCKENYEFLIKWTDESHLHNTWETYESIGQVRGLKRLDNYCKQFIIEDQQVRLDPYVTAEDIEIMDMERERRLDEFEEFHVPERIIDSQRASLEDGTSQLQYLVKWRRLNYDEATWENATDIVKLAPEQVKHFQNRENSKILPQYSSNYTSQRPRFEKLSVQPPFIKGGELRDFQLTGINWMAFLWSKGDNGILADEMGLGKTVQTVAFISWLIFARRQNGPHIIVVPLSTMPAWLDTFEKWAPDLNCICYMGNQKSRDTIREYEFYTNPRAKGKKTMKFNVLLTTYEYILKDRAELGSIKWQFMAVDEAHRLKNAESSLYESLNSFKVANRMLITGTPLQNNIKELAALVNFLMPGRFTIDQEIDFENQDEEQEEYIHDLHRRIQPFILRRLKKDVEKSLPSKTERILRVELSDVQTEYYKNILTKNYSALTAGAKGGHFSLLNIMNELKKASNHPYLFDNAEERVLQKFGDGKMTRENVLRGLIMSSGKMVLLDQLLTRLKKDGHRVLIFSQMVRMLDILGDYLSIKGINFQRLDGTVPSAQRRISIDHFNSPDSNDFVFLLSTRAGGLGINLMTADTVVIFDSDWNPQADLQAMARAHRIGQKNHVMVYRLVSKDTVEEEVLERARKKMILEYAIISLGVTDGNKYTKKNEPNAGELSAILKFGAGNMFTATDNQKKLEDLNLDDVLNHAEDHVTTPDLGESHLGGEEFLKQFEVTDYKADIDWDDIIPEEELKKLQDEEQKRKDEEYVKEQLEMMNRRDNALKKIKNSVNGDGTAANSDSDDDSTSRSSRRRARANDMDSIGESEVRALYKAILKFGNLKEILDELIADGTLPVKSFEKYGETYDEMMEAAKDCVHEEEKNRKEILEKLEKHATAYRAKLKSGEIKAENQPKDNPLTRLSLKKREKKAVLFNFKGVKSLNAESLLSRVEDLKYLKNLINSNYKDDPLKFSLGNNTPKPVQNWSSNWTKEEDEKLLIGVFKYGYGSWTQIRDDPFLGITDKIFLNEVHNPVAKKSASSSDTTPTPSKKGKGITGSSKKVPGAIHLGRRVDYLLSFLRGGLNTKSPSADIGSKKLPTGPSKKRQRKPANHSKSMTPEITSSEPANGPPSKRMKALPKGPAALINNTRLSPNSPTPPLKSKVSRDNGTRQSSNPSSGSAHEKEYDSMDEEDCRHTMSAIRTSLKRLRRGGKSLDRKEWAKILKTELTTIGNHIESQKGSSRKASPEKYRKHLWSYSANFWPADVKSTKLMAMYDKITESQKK

Chain of Sialic acid-binding Ig-like lectin 9 (Homo sapiens) (Q9Y336 whole entry): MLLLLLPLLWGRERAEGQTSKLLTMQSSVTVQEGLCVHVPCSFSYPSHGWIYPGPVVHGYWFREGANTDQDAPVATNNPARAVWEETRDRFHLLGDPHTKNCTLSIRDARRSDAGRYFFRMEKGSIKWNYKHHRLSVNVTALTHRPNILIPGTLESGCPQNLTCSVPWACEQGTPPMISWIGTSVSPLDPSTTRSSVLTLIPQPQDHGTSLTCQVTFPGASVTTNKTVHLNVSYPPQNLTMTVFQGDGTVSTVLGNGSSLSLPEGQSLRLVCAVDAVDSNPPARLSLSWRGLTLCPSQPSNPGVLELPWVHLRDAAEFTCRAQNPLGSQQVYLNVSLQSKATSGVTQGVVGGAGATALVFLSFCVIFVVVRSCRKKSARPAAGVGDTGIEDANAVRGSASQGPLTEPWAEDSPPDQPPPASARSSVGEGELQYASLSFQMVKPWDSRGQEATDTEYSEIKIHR
Chain of Protein translocase subunit SecA (Escherichia coli (strain K12)) (P10408 whole entry): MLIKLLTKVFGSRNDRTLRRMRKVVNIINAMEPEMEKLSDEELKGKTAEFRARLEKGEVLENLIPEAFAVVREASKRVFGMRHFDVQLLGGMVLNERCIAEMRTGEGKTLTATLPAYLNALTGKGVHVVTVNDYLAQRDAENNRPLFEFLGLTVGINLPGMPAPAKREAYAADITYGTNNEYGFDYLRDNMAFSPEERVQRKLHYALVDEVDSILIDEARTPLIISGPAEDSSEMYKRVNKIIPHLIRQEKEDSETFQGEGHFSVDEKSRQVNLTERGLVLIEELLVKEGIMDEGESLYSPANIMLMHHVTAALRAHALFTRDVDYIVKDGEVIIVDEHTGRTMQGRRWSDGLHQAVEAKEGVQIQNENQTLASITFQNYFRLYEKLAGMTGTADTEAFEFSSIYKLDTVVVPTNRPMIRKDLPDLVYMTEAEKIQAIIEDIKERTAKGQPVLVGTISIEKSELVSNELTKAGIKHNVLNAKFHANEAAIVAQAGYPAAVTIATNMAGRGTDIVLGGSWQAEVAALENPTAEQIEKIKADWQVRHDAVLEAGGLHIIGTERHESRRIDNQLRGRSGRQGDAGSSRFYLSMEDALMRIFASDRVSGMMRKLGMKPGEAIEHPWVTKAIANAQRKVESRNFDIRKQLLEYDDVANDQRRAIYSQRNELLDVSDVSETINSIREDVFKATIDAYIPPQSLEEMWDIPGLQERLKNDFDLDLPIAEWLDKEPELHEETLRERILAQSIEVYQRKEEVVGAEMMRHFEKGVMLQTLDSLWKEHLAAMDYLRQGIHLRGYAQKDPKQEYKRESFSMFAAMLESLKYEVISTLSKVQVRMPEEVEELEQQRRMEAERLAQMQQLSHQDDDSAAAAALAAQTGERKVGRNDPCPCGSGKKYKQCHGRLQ

SMILES | Percent Effect [1] | Percent Effect [2] | Percent Effect [3] | Percent Effect [4] | Percent Effect [5] | Percent Effect [6] | Percent Effect [7] | Percent Effect [8] | Percent Effect [9] | Percent Effect [10] | Percent Effect [11]
CCOC(=O)C1CCCN(c2ccc(-c3nc(C)no3)cn2)C1 (configuration not stated) | -4.99% | 8% | -4.16% | 19.1% | 5.36% | 6.25% | 0% | 1.88% | 3.83% | 11.1% | -6.07%
COc1cccc(N2CCN(CC(O)c3cc(C)sc3C)CC2)c1 (configuration not stated) | -4.6% | 20.3% | 6.95% | -1.22% | 2.77% | -2.55% | 5.62% | 19.5% | 15.1% | 22.1% | -16.3%
Cc1cccc(CN2C(=O)CC[C@@H]3[C@H]2CCN3CC2CCOCC2)n1 | -3.19% | 16% | 1.45% | -4.46% | 2.36% | 0.699% | 14% | -19.1% | 5.32% | 11.5% | -4.59%
Cc1cnn(CCNCC(O)COc2c(C)ccc(C)c2C)c1 (configuration not stated) | -5.33% | 20.2% | -11.8% | 20.1% | 6.7% | -4.56% | 8.27% | -1.01% | 7.39% | 21.5% | -4.18%
O=C(c1cncc(N2CCC(O)(CO)CC2)n1)N1CCCC1 | -4.63% | 5.33% | -3.65% | 8.86% | 6.72% | 0% | 16.9% | -11.2% | 9.29% | 18.5% | -7.99%
COCc1c(C(=O)O)nnn1Cc1cccc(C(F)(F)F)c1 | -0.917% | 9.33% | -2.19% | 0.663% | -4.13% | -8.98% | 14.1% | 5.79% | 3.17% | 10.3% | -10.2%
CCO[C@@H]1CO[C@@]2(CCCN(C(=O)c3ccc(OC)c(F)c3)C2)C1 | -3.5% | 10.4% | 6.36% | -0.114% | -3.06% | 11% | 16.5% | 6.86% | 11.6% | 8.97% | -7.2%
Brc1cc2c(cc1CN1CCC(N3CCCCC3)CC1)OCCO2 | -3.24% | -1.39% | -9.98% | -5.8% | -0.291% | 5.74% | 10.7% | 2.68% | 5.26% | 10.3% | -2.58%
Cc1ccsc1[C@@H]1CCN(C(=O)c2cc3ccccc3[nH]2)C[C@H]1O | -2.04% | -1.39% | 0.967% | -5.71% | -6.51% | -0.442% | 15.3% | 12.8% | -3.16% | -2.56% | 2.93%
CCS(=O)(=O)N1C[C@H]2CN(Cc3cccnc3)C(=O)[C@H]2C1 | -1.39% | 2.7% | 0.503% | 1.84% | -6.25% | 0% | 10.9% | 19.2% | 4.95% | 6.1% | 1.54%
CCCc1nc(CN2CCN(Cc3noc(CCC)n3)CC2)no1 | -5.83% | 13.9% | -4.71% | 0.206% | -0.718% | -8.39% | 10.5% | 7.72% | 11.5% | 17.7% | -33.6%
COc1cccc2c1ccn2CCC(=O)N1CCCC(C(=O)O)C1 (configuration not stated) | -4.55% | 5.26% | -2.19% | -4.72% | -9.64% | 2.37% | 11.2% | 12.8% | -3.19% | 0% | -6.61%
